Assay results published in PubChem BioAssay AID1159580 (chemical genetic matrix, 2015).
The campaign covered roughly 5,500 compounds. About 2,000 (36%) were called active. About 18% were inconclusive and are not listed. No stated cut-off is given here; in the data, active means normalized growth mostly below about 0.91 (no sharp cut-off); inconclusive means no clear call, values can overlap the other calls; inactive means mostly above about 0.92. This is one part of the list.

Test: chemical genetic growth profiling, strain panel (AID 1159580);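 further: tested at 20 µM; growth read once vehicle control cultures reached saturation at 30 °C; 1 = growth at the plate median or of vehicle wells; lower values mean less growth of the strain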
Conditions: growth OD
[1] = S. cerevisiae deletion strains, locus YAL013W, strain DEP1, hits give low values
[2] = S. cerevisiae deletion strains, locus YBR229C, strain ROT2, hits give low values
[3] = S. cerevisiae deletion strains, locus YCL061C, strain MRC1, hits give low values
[4] = S. cerevisiae deletion strains, locus YDL101C, strain DUN1, hits give low values
[5] = S. cerevisiae deletion strains, locus YDR150W, strain NUM1, hits give low values
[6] = S. cerevisiae deletion strains, locus YEL061C, strain CIN8, hits give low values
[7] = S. cerevisiae deletion strains, locus YGR078C, strain PAC10, hits give low values
[8] = S. cerevisiae deletion strains, locus YHR030C, strain SLT2, hits give low values
[9] = S. cerevisiae deletion strains, locus YHR087W, strain rtc3, hits give low values
[10] = S. cerevisiae deletion strains, locus YJR043C, strain POL32, hits give low values
[11] = S. cerevisiae deletion strains, locus YJR075W, strain HOC1, hits give low values
[12] = S. cerevisiae deletion strains, locus YKL190W, strain CNB1, hits give low values
[13] = S. cerevisiae deletion strains, locus YLR039C, strain RIC1, hits give low values
[14] = S. cerevisiae deletion strains, locus YLR058C, strain SHM2 (second series), hits give low values
[15] = S. cerevisiae deletion strains, locus YLR085C, strain ARP6, hits give low values
[16] = S. cerevisiae deletion strains, locus YLR262C, strain YPT6, hits give low values
[17] = S. cerevisiae deletion strains, locus YML094W, strain GIM5, hits give low values
[18] = S. cerevisiae deletion strains, locus YMR219W, strain ESC1, hits give low values
[19] = S. cerevisiae deletion strains, locus YMR263W, strain SAP30, hits give low values
[20] = S. cerevisiae deletion strains, locus YNL153C, strain GIM3, hits give low values
[21] = S. cerevisiae deletion strains, locus YNL298W, strain CLA4 (second series), hits give low values
[22] = S. cerevisiae deletion strains, locus YNL322C, strain KRE1, hits give low values
[23] = S. cerevisiae deletion strains, locus YNR030W, strain Alg12, hits give low values
[24] = S. cerevisiae deletion strains, locus YOL006C, strain TOP1, hits give low values
[25] = S. cerevisiae deletion strains, locus YPL055C, strain LGE1, hits give low values
[26] = S. cerevisiae deletion strains, locus YPL241C, strain CIN2, hits give low values
[27] = S. cerevisiae deletion strains, locus YPR135W, strain CTF4, hits give low values
[28] = S. cerevisiae strains, strain wild type, hits give low values

Measured: normalized growth

CCOC(=O)C(=CNc1ccccc1N1CCOCC1)C(=O)OCC
active: [15] 0.722 | [27] 0.52
inactive: [1] 0.96 | [2] 0.989 | [3] 0.978 | [4] 0.958 | [5] 0.939 | [6] 1 | [7] 0.963 | S. cerevisiae deletion strains, locus YGR229C, strain SMI1, hits give low values 0.978 | [8] 0.759 | [9] 0.999 | S. cerevisiae deletion strains, locus YJL187C, strain SWE1, hits give low values 0.979 | [10] 0.967 | [11] 0.991 | [12] 0.955 | [13] 0.9 | [14] 0.971 | [16] 0.915 | [17] 0.958 | [18] 0.981 | [19] 0.968 | [20] 0.986 | [21] 0.916 | [22] 0.975 | [23] 0.937 | [24] 0.825 | [25] 0.987 | [26] 0.938

CCOC(=O)C(=CNc1cccc(C#N)c1)C(=O)OCC
inactive: [1] 1.01 | [2] 0.987 | [3] 1 | [4] 1 | S. cerevisiae deletion strains, locus YDL134C, strain PPH21, hits give low values 0.994 | [5] 0.992 | [6] 0.957 | [7] 1.01 | [8] 0.942 | [9] 0.973 | [10] 1.02 | [11] 0.981 | [12] 0.98 | [13] 0.988 | [14] 0.995 | [15] 0.977 | [16] 0.962 | [17] 0.963 | [18] 0.997 | [19] 1.01 | S. cerevisiae deletion strains, locus YNL128W, strain TEP1, hits give low values 1.01 | [20] 1.01 | [21] 0.999 | [22] 0.997 | [23] 1.03 | [24] 0.91 | [25] 0.934 | [26] 1.01 | [27] 1.03 | [28] 0.994

CCOC(=O)C(=CNNC(=O)c1ccccc1-n1cccc1)C(=O)OCC
inactive: [1] 0.993 | [2] 1.01 | [3] 1.01 | [4] 1.03 | [5] 1.01 | [6] 0.955 | [7] 1.01 | [8] 1.01 | [9] 0.974 | [10] 1.01 | [11] 1.01 | [14] 0.994 | [15] 0.996 | [16] 0.912 | [17] 0.997 | [18] 1.01 | [19] 1 | [20] 0.999 | [21] 1.01 | [22] 0.981 | [23] 1.02 | [24] 0.986 | [25] 0.975 | [26] 1.04 | [27] 1.04 | [28] 0.935
